# High-throughput results (PubChem BioAssay)
# A selection: hits, their analogues and other compounds. The true share with any hit is near 4.8%.
# PfHsp90 yeast 2: growth inhibition of PfHsp90-expressing yeast, primary screen, antimalarial PfHsp90 inhibitor project, S. cerevisiae, BacTiter-Glo luminescence, single point, set 2. BacTiter-Glo ATP, 48 h; yeast lacking PDR1 and PDR3 efflux regulators. AID 504621, 2011. inhibition, % at 9.4 µM. 310,000 tested, 0.32% active;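 active = every replicate shows inhibition above about 80%, whatever the replicate mean, limit read from the data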;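 also: 0% = DMSO neutral controls and 100% = 20 µM radicicol positive controls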
# tim10-1 inh: growth inhibitors of tim10-1 mutant yeast, primary screen, luminescence, uHTS; AID 463190, 2010; S. cerevisiae tim10-1 ts strain growth, BacTiter-Glo, 24 h; inhibition, % at 20 µM; 330,000 tested, 2.2% active;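 active = inhibition of at least 40%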;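 also: mutant grown at 25 °C; 0% = DMSO wells with yeast and 100% = wells holding no yeast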
# SKKanGAS inh: S. pyogenes SKKanGAS growth inhibitors in kanamycin, primary screen, streptokinase expression inhibitor project, SKKanGAS strain, BacTiter-Glo luminescence; 6 h; inhibition, % at 7.5 µM; 300,000 tested, 1.3% active; AID 1662, 2009;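 active = mean replicate score, as percent of positive control median, at least 50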;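 also: strain carries kanamycin resistance gene driven by streptokinase promoter and grows in 40 µg/ml kanamycin; loss of luminescence reflects streptokinase promoter inhibition or plain growth inhibition; 0% = median of DMSO wells and 100% = positive control at its reference dose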
# NALP1 yeast inh: NALP1 inflammasome inhibitors in reconstituted yeast, colorimetric, S. cerevisiae, triplicate retest; 280,000 tested, 0.61% active; AID 2071, 2009; S. cerevisiae NALP1/ASC/caspase-1 growth, X-gal OD620, 72 h; inhibition, % at 10 µM; in the data active = inhibition mostly above about 24%, no sharp cut-off; inactive = mostly below about 32%
# TIM10 inh: growth inhibitors of isogenic TIM10 control yeast, primary screen, counter-screen for tim10-1 yeast inhibitor project, luminescence, uHTS; S. cerevisiae TIM10 strain growth, BacTiter-Glo luminescence, 24 h; 330,000 tested, 1.4% active; inhibition, % at 10 µM; AID 463195, 2010;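 active = inhibition of 40% or more at the single tested concentration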;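 also: wild-type TIM10 isogenic control strain grown at permissive 25 °C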
# tim23-1 inh: growth inhibitors of tim23-1 mutant yeast, primary screen, luminescence, uHTS; S. cerevisiae tim23-1 growth, BacTiter-Glo luminescence, 24 h; 330,000 tested, 1.3% active; inhibition, % at 20 µM; AID 463212, 2010;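 active = growth inhibition of the mutant yeast at or above 50%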;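 also: temperature-sensitive mutant grown at 25 °C; plate controls were DMSO-treated mutant yeast for no effect and medium wells lacking yeast for full effect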
# The depositor's hits bear a star; ? = inconclusive; / = not tested or not shown.
SMILES,PfHsp90 yeast 2,tim10-1 inh,SKKanGAS inh,NALP1 yeast inh,TIM10 inh,tim23-1 inh
CCOC(=O)NC1(NC(C)C)Oc2ccccc2O1,0,12,7,28,20,14
OC(CSc1c(Cl)cccc1Cl)CN1CCN(c2ccccc2F)CC1 (stereo not drawn),-16,36,2,60*,7,15
Cc1nc2c(Br)c3nc(C(F)(F)F)[nH]c3c(Br)c2[nH]1,7,11,-2,48*,8,19
CSc1cc(-c2ccccc2)n(Cc2ccccc2Cl)c(=O)c1C#N,6,-11,1,2,-4,-4
CCc1ccc(N=C2NC(=O)/C(=C/c3cc(OC)c(O)c(OC)c3)S2)cc1,6,0,59*,4,5,23
Cc1ccc2[nH]c(O)c(N=NC(=O)c3ccc(NS(=O)(=O)c4cccs4)cc3)c2c1,4,14,76*,/,4,4
Cc1nn(Cc2c(Cl)cccc2Cl)c(C)c1NC(=O)c1cn(-c2ccccc2)nc1-c1ccccc1,33,4,63*,12,7,12
O=[N+]([O-])c1ccc(/C=N/Nc2nc(N3CCCCC3)nc(N3CCCCC3)n2)cc1,0,7,0,12,5,21
COc1cc(OC)cc(C(=O)NCC2CCCN(C(=O)c3csc(C(C)C)n3)C2)c1 (stereo not drawn),2,3,6,4,6,16
O=c1c2c3c(sc2ncn1/N=C/c1cccnc1)CCCC3,-12,39,-3,-1,20,44
c1ccc(-c2n[nH]c3ccccc23)cc1,-15,-2,0,22*,18,31
Cc1ccc2nc(C)cc(Nc3ccc4c(c3)OCCO4)c2c1,15,22,1,33*,21,19
O=C(CSc1nc2ccccc2c(=O)n1CCCN1CCOCC1)NCCc1ccccc1,/,3,/,/,8,13
COc1ccc2nc(-n3c(O)c(C4=c5ccccc5=NC4=O)[nH]c3=S)sc2c1,-8,/,104*,33,/,/
Cn1c(CSCc2ccccc2Cl)nnc1SCC(=O)Nc1nccs1,40,9,-5,37,4,0
COc1ccc(C(=O)NNC(=S)NC(=O)c2cc(-c3ccccc3)nc3ccccc23)cc1,-12,36,107*,-6,38,35
CCC(NC(=O)Cc1cccs1)c1ccccc1 (stereo not drawn),21,-7,1,/,-9,12
Cc1nc(-c2ccccn2)nc(N(C)c2ccccc2)c1Cl,-7,18,93*,1,28,32
O=C(Nc1ccccc1C(=O)Nc1nnc(C(F)(F)F)s1)c1ccccc1Cl,-3,7,101*,5,9,10
CCCCCCCCCC(=O)N1CCN(c2cc3c(cc2F)c(=O)c(C(=O)O)cn3CC)CC1,-2,4,8,4,12,-2
COc1ccc(-c2csc(NCCn3c(C)nc4cc(C(F)(F)F)ccc43)n2)cc1,4,15,/,/,13,47
CC(C)=CCc1c(-c2ccc(O)cc2O)oc2c3c(cc(O)c2c1=O)OC(C)(C)C=C3,/,26,108*,/,16,39
Cc1cc(C)c(NC(=O)CC(=O)c2ccccc2)c(Cl)c1,-2,29,1,27,4,27
O=C1C(F)=CC(COC(c2ccccc2)(c2ccccc2)c2ccccc2)OC1n1cc(F)c(=O)[nH]c1=O (stereo not drawn),102*,/,/,/,/,/
O=S(=O)(Nc1nc2ccccc2nc1Cl)c1ccc2ccccc2c1,-40,37,51*,8,-1,29
SMILES,PfHsp90 yeast 2,tim10-1 inh,SKKanGAS inh,NALP1 yeast inh,TIM10 inh,tim23-1 inh
CC(C#N)(NC(=O)COC(=O)c1ccccc1NCCO)C1CC1 (stereo not drawn),/,13,-12,/,3,-5
CC(=O)OCC1OC(n2cc(F)c(=O)[nH]c2=O)C(OC(C)=O)C1OC(C)=O (stereo not drawn),1,3,12,/,10,8
COc1cnc(-c2ccccn2)nc1Oc1c(C)cccc1C,-19,20,57*,1,28,29
CCc1c(C)c(C#N)c2[nH]c3ccccc3n2c1=S,-13,21,60*,9,13,41
CN(c1ccccc1)c1ccc(/C=C/[N+](=O)[O-])cc1,106*,/,12,94,/,/
Cc1ccccc1C(=O)/C(C#N)=N/Nc1c(C)n(C)n(-c2ccccc2)c1=O,4,/,66*,/,/,/
CC1CCCN(CCOCCOc2ccc(Br)cc2Cl)C1 (stereo not drawn),-13,-22,-2,48*,-24,16
Cc1ccc(Cl)cc1NC(=O)c1cc2ccccc2cc1O,-34,1,97*,9,-2,17
COc1ccc(C(=O)Nc2cccc(/C=C(\CCC(=O)O)c3nc4ccccc4s3)c2)cc1,-57,16,52*,/,6,6
Cc1cnc(NC(=O)c2cc3c(C)nn(-c4ccccc4)c3s2)s1,/,21,107*,28,-7,-7
Cn1c(Sc2ccc(Cl)cc2)c(C=O)c2ccccc21,-25,16,30,35,-4,28
O=C(Nc1nnc(-c2ccncc2)o1)c1ccc2ccccc2c1,-30,4,78*,-17,-7,3
O=C(CCCn1nnnc1CN1CCOCC1)N1CCC(c2ccccc2F)C1 (stereo not drawn),8,-1,-4,4,3,-16
Cc1cc(C)n(S(=O)(=O)c2ccc(Cl)cc2)n1,-28,6,0,1,-5,11
CC(=O)Nc1c(C)ccc(CNC(=O)COc2ccc(F)cc2)c1C,8,10,-17,15,1,12
CCc1ccc(/C=N/n2c(C3CCCCC3)n[nH]c2=S)cc1,-11,10,?,0,21,40
O=C(O)c1cc(/C=C/c2ccc(N3CCOCC3)c([N+](=O)[O-])c2)nc2ccccc12,1,10,20,/,4,22
C/C(N)=C(/C#N)C(=O)COC(=O)c1cc2c(s1)CCC(C)C2 (stereo not drawn),/,13,-3,4,21,38
CC(=O)c1ccc(NC(=S)NC(=O)/C=C/c2ccco2)cc1,-7,6,7,10,10,4
